Assay outcomes: PubChem BioAssay, National Center for Advancing Translational Sciences (NCATS)
Sampled rows, rich in hits. Any-hit rate of the full collection: about 3.7%.
GLP-1R inv ag: GLP-1 receptor (human) inverse agonism | P43220 | HEK293 GLP-1R CRE-luciferase, luminescence, 24 h; GLP-1R form is constitutively active | Potency, µM (doses to about 38.3 µM), usual class: inhibitors | 1.6% of 410,000 active | AID 624417; also: nearly all actives have a fitted effect of over 55% in size
Target sequence (P43220 whole entry, looked up): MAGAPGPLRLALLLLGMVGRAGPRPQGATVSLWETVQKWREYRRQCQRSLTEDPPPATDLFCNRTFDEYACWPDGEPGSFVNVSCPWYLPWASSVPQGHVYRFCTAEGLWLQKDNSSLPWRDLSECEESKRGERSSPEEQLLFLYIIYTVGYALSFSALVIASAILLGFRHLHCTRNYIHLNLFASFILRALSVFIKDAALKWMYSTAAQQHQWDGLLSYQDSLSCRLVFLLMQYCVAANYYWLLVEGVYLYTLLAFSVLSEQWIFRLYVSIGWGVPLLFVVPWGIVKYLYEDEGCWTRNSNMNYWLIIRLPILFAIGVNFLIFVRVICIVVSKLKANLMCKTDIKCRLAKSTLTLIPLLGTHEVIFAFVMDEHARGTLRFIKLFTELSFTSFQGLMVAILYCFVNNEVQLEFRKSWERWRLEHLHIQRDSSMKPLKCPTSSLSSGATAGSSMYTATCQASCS
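Stable HEK293 clone (constitutively active GLP-1R + cAMP-response luciferase); 200 cells/uL plated, 12 h pre-culture, compound 24 hr, 37 deg C/5% CO2; detection reagent 12 min RT; luminescence.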
TGFb inhibitor: blocks TGF-b signaling; HepG2 CAGA-GFP TGF-b/SMAD3 reporter, GFP fluorescence, 18 h; TGF-beta stimulated, 500 pg/mL final; Potency, µM (highest dose often 46.1 µM), hits mostly inhibitors; 1.2% of 410,000 active; also: nearly all actives have a fitted effect of over 65% in size
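Cell-based qHTS in HEPG2 carrying a CAGA-GFP Smad reporter; compounds added before 500 pg/mL final TGF-beta, 18 h incubation at 37 degrees C, GFP fluorescence quantified per cell by imaging cytometry.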
HepG2 tox: kills HepG2 cells in TGF-b inhibitor counter-screen | Potency, µM (top dose mostly 46.1 µM), hits mostly cytotoxic | 0.76% of 410,000 active | HepG2 CAGA-GFP viability, ATP luminescence, 18 h | AID 588856
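CellTiter-Glo luminescence gave cytotoxicity after 18 hours at 37 degrees C. The cells were HepG2 CAGA-GFP in 1% FBS DMEM, stimulated with 500 pg/mL TGF-beta after compound addition. %Activity was normalised to no-cell wells (complete cell-killing) and DMSO (no toxicity), and curves were fitted and classified.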
ATXN2 expr inh: ATXN2 expression inhibition. HEK-293 ATXN2-luciferase reporter, luminescence, 24 h. Potency, µM (top dose mostly 57 µM), usual class: inhibitors. 0.72% of 360,000 active; also: nearly all actives have a fitted effect of over 55% in size
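ATXN2-luciferase reporter cells (luciferase flanked by upstream and downstream ATXN2 gene portions) were treated 24 h at 37 °C with compounds at up to 57 uM. SteadyGlo luminescence gave expression; GF-AFC fluorescence gave viability.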
S2 tox: viability counter-screen for ATXN expression inhibitors; 0.49% of 400,000 active; Potency, µM (series often up to 56.7 µM), most hits filed as cytotoxic; S2 cells (HEK-293 line with an ATXN2-luciferase reporter) viability, CellTiter-Fluor protease fluorescence, 24 h; also: nearly all actives have a fitted effect of over 40% in size
GLP-1R agonist: activates the human GLP-1 receptor; AID 624172; 0.007% of 380,000 active; Potency, µM (doses to about 45.6 µM), usual class: activators; HEK293 GLP-1R CRE-luciferase, luminescence, 4-6 h; cells express a hypersensitive GLP-1R form; P43220
A number is an active result. Calls follow the shape of the dose curve; as a rule, active = well fitted curve in the direction sought with a large enough effect; inconclusive = small, poorly fitted or top-dose-only effect, or another doubt; inactive = no such curve, though single readings can be large; an effect the other way counts as inactive or inconclusive.

`C=CCC[C@@H](Cc1ccc(F)cc1)C(=O)OC[C@@H](NC(=O)[C@H](CC=C)CC(=O)N(CCO)Cc1ccccc1)c1ccccc1` gave GLP-1R inv ag inconclusive, TGFb inhibitor inconclusive, HepG2 tox inactive, ATXN2 expr inh inconclusive, S2 tox inconclusive and GLP-1R agonist inactive.
For CC(C)C(=O)Nc1ncc(-c2cc(C(F)F)nn2-c2c(Cl)cccc2Cl)s1 the results were ATXN2 expr inh inactive.
For Cc1cn2c(=O)cc(COC(=O)c3cccc(NC(=O)COc4ccccc4)c3)nc2s1 the results were GLP-1R inv ag inconclusive, TGFb inhibitor inconclusive and HepG2 tox inactive.
Cc1ccc(NC(=O)N2CCN(c3nnc(C)c4c(C)n(-c5ccccc5)nc34)CC2)cc1Cl was read as GLP-1R inv ag inactive, TGFb inhibitor inactive, HepG2 tox inactive, ATXN2 expr inh inactive and S2 tox inactive.
COc1cc2nc(N(C)C)c(CNCc3cccc4ccccc34)cc2c(OC)c1OC was read as S2 tox inactive.
Screening COc1cc(=O)n2c(c1C(=O)N(C)Cc1nonc1C)CCN(C(=O)c1cc(C)cc(C)c1)CC2 returned S2 tox inactive.
`CC1(C)C(=O)Nc2ccccc2N1C(=O)Cn1ncc(Cl)c(Cl)c1=O` gave GLP-1R inv ag inactive, TGFb inhibitor inactive, HepG2 tox inactive, S2 tox 20µM and GLP-1R agonist inactive.
Screening COc1ccc2[nH]c3c(N4CCN(Cc5ccc6c(c5)OCO6)CC4)ncnc3c2c1 returned GLP-1R inv ag inconclusive, TGFb inhibitor inconclusive, HepG2 tox inactive, ATXN2 expr inh 28µM, S2 tox inconclusive and GLP-1R agonist inactive.
`Oc1c(CN2CCN(c3ccccc3)CC2)cc(Br)c2cccnc12` gave GLP-1R inv ag inactive, TGFb inhibitor inconclusive, HepG2 tox inactive, ATXN2 expr inh 4.47µM, S2 tox inconclusive and GLP-1R agonist inactive.
Screening COc1ccc(SCC(Cc2ccccc2)N2CCN(CC(C)C)CCC2=O)cc1 (stereo not drawn) returned TGFb inhibitor inconclusive and HepG2 tox inactive.
Screening CC(=O)C1(O)Cc2c(O)c3c(c(O)c2C(OC2CC(N)C(O)C(C)O2)C1)C(=O)c1c(O)cccc1C3=O (stereo not drawn) returned TGFb inhibitor 1.58µM, HepG2 tox inactive and GLP-1R agonist inactive.
CCOC(=O)[C@@H](C)N(C(=O)OC(C)(C)C)S(=O)(=O)N(Cc1ccccc1)[C@@H](C(=O)OC)C(C)C was read as TGFb inhibitor inconclusive and HepG2 tox inactive.
N#CC(=C1Nc2ccccc2S1)c1ccnc(OCc2ccc(CN3CCOCC3)cc2)n1 was read as ATXN2 expr inh 0.014µM.
`CC1CCC(C(C)C)C(OC(=O)COC(=O)c2ccc(N)cc2)C1` (stereo not drawn) gave GLP-1R inv ag inconclusive, TGFb inhibitor inconclusive, HepG2 tox inactive, ATXN2 expr inh inactive, S2 tox inactive and GLP-1R agonist inactive.
`O=C1NC[C@@H](CCCCN2C[C@H](Cc3ccccc3)N(CC3CCCCC3)C(=O)C2=O)N(CC2CCCCC2)C1=O` gave GLP-1R inv ag inactive, ATXN2 expr inh inactive, S2 tox 14µM and GLP-1R agonist inactive.
For Cc1nc2ccc(NC(=O)c3ccc(S(=O)(=O)N(C)c4ccccc4)cc3)cc2s1 the results were GLP-1R inv ag inconclusive, TGFb inhibitor inconclusive, HepG2 tox inactive, ATXN2 expr inh 30µM, S2 tox inconclusive and GLP-1R agonist inactive.
Cc1cc(N(C)C)ccc1/C=C/c1ccnc2ccccc12 was read as TGFb inhibitor inactive and HepG2 tox inactive.
N#C/C(=C(/O)CN1CCCCC1)c1nc(-c2ccc(Cl)cc2)cs1 was read as GLP-1R inv ag inactive, TGFb inhibitor inactive, HepG2 tox inactive, ATXN2 expr inh inactive, S2 tox inactive and GLP-1R agonist inactive.
Screening Cc1ccc(C)c(NC(=S)NCCSc2ccc(Cl)cc2)c1 returned GLP-1R inv ag inconclusive, TGFb inhibitor inconclusive, HepG2 tox inactive, ATXN2 expr inh inactive, S2 tox inactive and GLP-1R agonist inactive.
Screening Cc1cc(C)cc(-n2c(SCC(N)=O)nc3c([nH]c4ccccc43)c2=O)c1 returned GLP-1R inv ag inconclusive, TGFb inhibitor inactive, HepG2 tox inactive, ATXN2 expr inh inactive, S2 tox inactive and GLP-1R agonist inactive.
`Cc1ccc2nc(-c3ccc(N)cc3)sc2c1` gave GLP-1R inv ag 4.5µM, TGFb inhibitor inactive, HepG2 tox inactive, ATXN2 expr inh inconclusive, S2 tox inactive and GLP-1R agonist inactive.
Screening O=C(Nc1ccc(F)cc1F)C1CCCN1S(=O)(=O)c1cccc2nsnc12 (stereo not drawn) returned GLP-1R inv ag inactive, TGFb inhibitor 16µM, HepG2 tox inactive, ATXN2 expr inh inactive, S2 tox inactive and GLP-1R agonist inactive.
Screening S=C(NC1CCCCCC1)NC1CCCC1 returned GLP-1R inv ag inconclusive, TGFb inhibitor inactive, HepG2 tox inactive, S2 tox inactive and GLP-1R agonist inactive.
`CCc1ccc(C2Sc3ccccc3NC3=C2C(=O)c2ccccc23)cc1` (stereo not drawn) gave GLP-1R inv ag inconclusive, TGFb inhibitor 11.2µM, HepG2 tox inactive, ATXN2 expr inh inactive and S2 tox 28.2µM.
c1ccc2nc(-c3ccc(N4CCOCC4)cc3)ccc2c1 was read as GLP-1R inv ag inactive, TGFb inhibitor inconclusive, HepG2 tox inactive, ATXN2 expr inh 3.5µM, S2 tox inactive and GLP-1R agonist inactive.
Screening CN(C)CCNC(=O)c1cccc2nc3cccc(F)c3nc12 returned GLP-1R inv ag 6.31µM, TGFb inhibitor inconclusive, HepG2 tox inactive, ATXN2 expr inh 8.91µM, S2 tox inconclusive and GLP-1R agonist inactive.
Screening O=C(NC1CCCCC1)c1ccc(CSc2nc3cccnc3n2Cc2ccccc2)cc1 returned GLP-1R inv ag inconclusive, TGFb inhibitor inactive, HepG2 tox inactive, ATXN2 expr inh inactive and S2 tox inconclusive.
For Cc1cnc2c(C)ccc(C)c2c1/C=C/c1ccc(N(C)C)cc1 the results were TGFb inhibitor inactive and HepG2 tox inactive.
CCCCNC(=O)c1cccc(NC(=O)c2nsc3ccccc23)c1 was read as GLP-1R inv ag inactive, TGFb inhibitor inactive, HepG2 tox inactive, ATXN2 expr inh inactive and S2 tox inconclusive.
Screening O=C(NNC(=O)C1CCN(Cc2ccc(F)cc2Cl)CC1)Nc1ccc([N+](=O)[O-])cc1 returned GLP-1R inv ag 4µM, TGFb inhibitor inactive, HepG2 tox inactive, S2 tox inactive and GLP-1R agonist inactive.
